Measured values taken from the supplement of paper PMC7411054.

Experiments:
Assay in all cases: phenotypically active (imaging signature differs from DMSO and reproducible) at any of 0.3-9 uM (binary (1 = active, 0 = inactive)); higher = active
Settings in all cases: treatment time: 24 h
A549-ACTB-RAB5A = test system: A549-ACTB-RAB5A
Procedure, shortened: (§1)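 Cells from fifteen gene-edited reporter lines (A549, HepG2 and WPMY1) were treated for 24 h at 0.3, 1, 3 or 9 µM and imaged live, four wells per condition. Features were normalised per well to solvent control wells. A condition deviated if ≥3 of 4 wells passed the 95th percentile of control Euclidean distances and was reproducible if its median replicate Pearson correlation beat the 95th percentile of non-replicates; phenotypic activity needed both.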

A549-CANX-COX4 = test system: A549-CANX-COX4
Procedure, shortened: as §1

A549-GM130-SQSTM1 = test system: A549-GM130-SQSTM1
Procedure, shortened: as §1

A549-TP53BP1-CLTA = test system: A549-TP53BP1-CLTA
Procedure, shortened: as §1

A549-TUBA1B-RELA = test system: A549-TUBA1B-RELA
Procedure, shortened: as §1

HepG2-ACTB-RAB5A = test system: HepG2-ACTB-RAB5A
Procedure, shortened: as §1

HepG2-CANX-COX4 = test system: HepG2-CANX-COX4
Procedure, shortened: as §1

HepG2-GM130-SQSTM1 = test system: HepG2-GM130-SQSTM1
Procedure, shortened: as §1

HepG2-TP53BP1-CLTA = test system: HepG2-TP53BP1-CLTA
Procedure, shortened: as §1

HepG2-TUBA1B-RELA = test system: HepG2-TUBA1B-RELA
Procedure, shortened: as §1

WPMY1-ACTB-RAB5A = test system: WPMY1-ACTB-RAB5A
Procedure, shortened: as §1

WPMY1-CANX-COX4 = test system: WPMY1-CANX-COX4
Procedure, shortened: as §1

WPMY1-GM130-SQSTM1 = test system: WPMY1-GM130-SQSTM1
Procedure, shortened: as §1

WPMY1-TP53BP1-CLTA = test system: WPMY1-TP53BP1-CLTA
Procedure, shortened: as §1

WPMY1-TUBA1B-RELA = test system: WPMY1-TUBA1B-RELA
Procedure, shortened: as §1

Measured: phenotypically active

CC(C)C(=O)SCCCCC[C@H](NC(=O)OC(C)(C)C)C(=O)NC12CC3CC(CC(C3)C1)C2
inactive: A549-ACTB-RAB5A 0 | A549-CANX-COX4 0 | A549-GM130-SQSTM1 0 | A549-TP53BP1-CLTA 0 | A549-TUBA1B-RELA 0 | HepG2-ACTB-RAB5A 0 | HepG2-CANX-COX4 0 | HepG2-GM130-SQSTM1 0 | HepG2-TP53BP1-CLTA 0 | HepG2-TUBA1B-RELA 0 | WPMY1-ACTB-RAB5A 0 | WPMY1-CANX-COX4 0 | WPMY1-GM130-SQSTM1 0 | WPMY1-TP53BP1-CLTA 0 | WPMY1-TUBA1B-RELA 0

CCCCCCCCCCCCCCCCCCc1ccc(C(=O)/C=C/C(=O)O)cc1
inactive: A549-ACTB-RAB5A 0 | A549-CANX-COX4 0 | A549-GM130-SQSTM1 0 | A549-TP53BP1-CLTA 0 | A549-TUBA1B-RELA 0 | HepG2-ACTB-RAB5A 0 | HepG2-CANX-COX4 0 | HepG2-GM130-SQSTM1 0 | HepG2-TP53BP1-CLTA 0 | HepG2-TUBA1B-RELA 0 | WPMY1-ACTB-RAB5A 0 | WPMY1-CANX-COX4 0 | WPMY1-GM130-SQSTM1 0 | WPMY1-TP53BP1-CLTA 0 | WPMY1-TUBA1B-RELA 0

O=C(O)c1cc(/N=N/c2ccc(S(=O)(=O)Nc3ccccn3)cc2)ccc1O [Sulfasalazine]
inactive: A549-ACTB-RAB5A 0 | A549-CANX-COX4 0 | A549-GM130-SQSTM1 0 | A549-TP53BP1-CLTA 0 | A549-TUBA1B-RELA 0 | HepG2-ACTB-RAB5A 0 | HepG2-CANX-COX4 0 | HepG2-GM130-SQSTM1 0 | HepG2-TP53BP1-CLTA 0 | HepG2-TUBA1B-RELA 0 | WPMY1-ACTB-RAB5A 0 | WPMY1-CANX-COX4 0 | WPMY1-GM130-SQSTM1 0 | WPMY1-TP53BP1-CLTA 0 | WPMY1-TUBA1B-RELA 0

Cn1cccc1/C=C1\C(=O)NC(=O)c2ccccc21
inactive: A549-ACTB-RAB5A 0 | A549-CANX-COX4 0 | A549-GM130-SQSTM1 0 | A549-TP53BP1-CLTA 0 | A549-TUBA1B-RELA 0 | HepG2-ACTB-RAB5A 0 | HepG2-CANX-COX4 0 | HepG2-GM130-SQSTM1 0 | HepG2-TP53BP1-CLTA 0 | HepG2-TUBA1B-RELA 0 | WPMY1-ACTB-RAB5A 0 | WPMY1-CANX-COX4 0 | WPMY1-GM130-SQSTM1 0 | WPMY1-TP53BP1-CLTA 0 | WPMY1-TUBA1B-RELA 0

OCCN1C[C@H](O)[C@@H](O)[C@H](O)[C@H]1CO [Miglitol]
inactive: A549-ACTB-RAB5A 0 | A549-CANX-COX4 0 | A549-GM130-SQSTM1 0 | A549-TP53BP1-CLTA 0 | A549-TUBA1B-RELA 0 | HepG2-ACTB-RAB5A 0 | HepG2-CANX-COX4 0 | HepG2-GM130-SQSTM1 0 | HepG2-TP53BP1-CLTA 0 | HepG2-TUBA1B-RELA 0 | WPMY1-ACTB-RAB5A 0 | WPMY1-CANX-COX4 0 | WPMY1-GM130-SQSTM1 0 | WPMY1-TP53BP1-CLTA 0 | WPMY1-TUBA1B-RELA 0

CCOC(=O)[C@H](CCc1ccccc1)N[C@@H](C)C(=O)N1[C@H](C(=O)O)C[C@@H]2CCC[C@@H]21 [ramipril]
inactive: A549-ACTB-RAB5A 0 | A549-CANX-COX4 0 | A549-GM130-SQSTM1 0 | A549-TP53BP1-CLTA 0 | A549-TUBA1B-RELA 0 | HepG2-ACTB-RAB5A 0 | HepG2-CANX-COX4 0 | HepG2-GM130-SQSTM1 0 | HepG2-TP53BP1-CLTA 0 | HepG2-TUBA1B-RELA 0 | WPMY1-ACTB-RAB5A 0 | WPMY1-CANX-COX4 0 | WPMY1-GM130-SQSTM1 0 | WPMY1-TP53BP1-CLTA 0 | WPMY1-TUBA1B-RELA 0

O=C(O)[C@]1(O)C[C@H](O)[C@@H](O)[C@@H](O)C1 [Quinic acid]
inactive: A549-ACTB-RAB5A 0 | A549-CANX-COX4 0 | A549-GM130-SQSTM1 0 | A549-TP53BP1-CLTA 0 | A549-TUBA1B-RELA 0 | HepG2-ACTB-RAB5A 0 | HepG2-CANX-COX4 0 | HepG2-GM130-SQSTM1 0 | HepG2-TP53BP1-CLTA 0 | HepG2-TUBA1B-RELA 0 | WPMY1-ACTB-RAB5A 0 | WPMY1-CANX-COX4 0 | WPMY1-GM130-SQSTM1 0 | WPMY1-TP53BP1-CLTA 0 | WPMY1-TUBA1B-RELA 0

CC(=O)[C@H]1CC[C@H]2[C@@H]3CCC4=CC(=O)CC[C@]4(C)[C@H]3CC[C@]12C [progesterone]
inactive: A549-ACTB-RAB5A 0 | A549-CANX-COX4 0 | A549-GM130-SQSTM1 0 | A549-TP53BP1-CLTA 0 | A549-TUBA1B-RELA 0 | HepG2-ACTB-RAB5A 0 | HepG2-CANX-COX4 0 | HepG2-GM130-SQSTM1 0 | HepG2-TP53BP1-CLTA 0 | HepG2-TUBA1B-RELA 0 | WPMY1-ACTB-RAB5A 0 | WPMY1-CANX-COX4 0 | WPMY1-GM130-SQSTM1 0 | WPMY1-TP53BP1-CLTA 0 | WPMY1-TUBA1B-RELA 0

CC(C)C(=O)c1c(C(C)C)nn2ccccc12 [Ibudilast]
inactive: A549-ACTB-RAB5A 0 | A549-CANX-COX4 0 | A549-GM130-SQSTM1 0 | A549-TP53BP1-CLTA 0 | A549-TUBA1B-RELA 0 | HepG2-ACTB-RAB5A 0 | HepG2-CANX-COX4 0 | HepG2-GM130-SQSTM1 0 | HepG2-TP53BP1-CLTA 0 | HepG2-TUBA1B-RELA 0 | WPMY1-ACTB-RAB5A 0 | WPMY1-CANX-COX4 0 | WPMY1-GM130-SQSTM1 0 | WPMY1-TP53BP1-CLTA 0 | WPMY1-TUBA1B-RELA 0

C[C@@H]1O[C@@H](O[C@H]2[C@H](Oc3cc(O)c4c(c3)O[C@H](c3ccc(O)cc3)CC4=O)O[C@H](CO)[C@@H](O)[C@@H]2O)[C@H](O)[C@H](O)[C@H]1O [Naringin hydrate]
inactive: A549-ACTB-RAB5A 0 | A549-CANX-COX4 0 | A549-GM130-SQSTM1 0 | A549-TP53BP1-CLTA 0 | A549-TUBA1B-RELA 0 | HepG2-ACTB-RAB5A 0 | HepG2-CANX-COX4 0 | HepG2-GM130-SQSTM1 0 | HepG2-TP53BP1-CLTA 0 | HepG2-TUBA1B-RELA 0 | WPMY1-ACTB-RAB5A 0 | WPMY1-CANX-COX4 0 | WPMY1-GM130-SQSTM1 0 | WPMY1-TP53BP1-CLTA 0 | WPMY1-TUBA1B-RELA 0
